# Bioassay records deposited in PubChem by National Center for Advancing Translational Sciences (NCATS).
# Marburg entry – Marburg virus entry inhibition. 18,000 compounds, 6.5% hits. Marburg virus pseudotype entry/binding inhibition, cell-based. Potency, µM (highest dose often 49.2 µM), inactives show top-dose activity change, negative = inhibition, most hits filed as inhibitors
# Lassa entry – blocks Lassa virus binding or cell entry; 18,000 compounds, 4.1% hits; Potency, µM (doses to about 49.2 µM), for inactives: at the top dose activity change, negative = inhibition, most hits filed as inhibitors; AID 720533; Lassa virus pseudotyped entry inhibition, cell-based qHTS
# An asterisk follows results filed as active; u = inconclusive; x = no result shown; ! = repeats disagree; [ ] = dose if it differs, or a comment. A selection: hits, their analogues and other compounds. The true share with any hit is near 8%. The call rests on the fitted dose curve; tested in HEK293 cells. On the % scale 0 is the no-effect control and ±100 the full control effect; potency means the concentration at half of the fitted maximal effect.
SMILES,Marburg entry,Lassa entry
C=COC[C@H]1CN2[C@H](c3ccc(Br)cc3)[C@H](C)CC[C@H]2C(=O)O1,-1%[8.59 µM],1%[8.59 µM]
COC1C(O)C(C)O[C@@H](OC2CC[C@@]3(C)C4CC[C@]5(C)C(C6=CC(=O)OC6)CC[C@@]5(O)C4CC[C@@H]3C2)C1O (stereo not given in full),0.079µM*,0.1µM*
OC(CCN1CCCCC1)(c1ccccc1)c1ccccc1,8.9µM*,u
C/C=C(/C)C(=O)O[C@H]1C(C)=C2[C@H]([C@@H]1OC(=O)CCCCCCC)[C@@](C)(OC(C)=O)C[C@H](OC(=O)CCC)[C@@]1(O)[C@H]2OC(=O)[C@@]1(C)O,22µM*,45µM*
C[C@@H]1C=CCCO[C@]12C(=O)Nc1ccc(O)cc12,10%[8.59 µM],-19%[8.59 µM]
CC(=O)O[C@H]1C[C@H](O[C@H]2[C@@H](O)C[C@H](O[C@H]3[C@@H](O)C[C@H](OC4CC[C@@]5(C)[C@H](CC[C@@H]6[C@@H]5CC[C@]5(C)[C@@H](C7=CC(=O)OC7)CC[C@]65O)C4)O[C@@H]3C)O[C@@H]2C)O[C@H](C)[C@H]1O[C@@H]1O[C@H](CO)[C@@H](O)[C@H](O)[C@H]1O (stereo not given in full),5.6µM*,25µM*
Cc1ccc(CNc2nc(CN3CCSCC3)nc3ccccc23)o1,-12%,-7%
CC(Cc1cccc(C(F)(F)F)c1)NCCCc1ccccc1 (stereo not given),14µM*,32µM*
COc1cc(CCN)ccc1O,2%,-1%
CCCNC(=O)OC[C@H]1O[C@H](CCON=C2[C@H]3CCn4c(=O)n(-c5ccccc5)c(=O)n4[C@@H]3[C@H](O)[C@@H]3O[C@H]23)C=C[C@H]1Oc1ccc(OC)cc1,33%[8.59 µM],-12%[8.59 µM]
COc1ccc(-c2nc3cc(C)ccc3cc2CN(C(=O)c2cccs2)C2CC2)cc1OC,-2%,u
CCN1C(=O)c2ccccc2C1Nc1ccc(OCCN2CCCCC2)cc1 (stereo not given),-23%,-10%
CN(C)CCCN1c2ccccc2Sc2ccccc21,7.1µM*,u
CC12C=C(C=Cc3ccc(Br)cc3)C(C)(C1)C(c1ccc(Br)cc1)CC2=O (stereo not given),-26%[8.59 µM],x
COc1cc(/C=C/C(=O)N2CCC=CC2=O)cc(OC)c1OC,10µM*,u
COC(=O)CC=C1c2ccccc2C[C@H](OC)[C@@H]1C,-1%[8.59 µM],2%[8.59 µM]
C=C=CCCN1C(=O)NC(c2ccccc2)C(C(=O)OC)=C1C (stereo not given),-18%[8.59 µM],5%[8.59 µM]
C=CCOC(=O)C(C(C)=O)[C@@H](NC(=O)OC)c1cccc(C)c1 (stereo not given in full),u,-18%[8.59 µM]
COC(=O)c1ccc(CN2C(=O)[C@]3(OCCC=C[C@@H]3C)c3cc(OC)ccc32)cc1,-23%[8.59 µM],8%[8.59 µM]
COc1ccc(OC)c(CN2CCCC(c3nc(-c4ccncc4)ncc3-c3ccccc3C)C2)c1 (stereo not given),-10%,1%
CC[C@@H]1CN2CCc3cc(OC)c(OC)cc3[C@H]2C[C@@H]1C[C@@H]1NCCc2cc(O)c(OC)cc21,u,0.35µM*
CN(C)c1ccc(-c2nc(N(C)C)c3ccccc3n2)cc1,11µM*,-7%
O=S1(=O)C=CCN1,23%,12%
COC(=O)C1(C)C2CC(C)C(c3ccccc32)N1C(=O)C(F)(F)F (stereo not given),-9%[8.59 µM],x
C=C(C)C(=O)OC[C@H]1CN2[C@H](c3ccc(Br)cc3)[C@H](C)CC[C@H]2C(=O)O1,u,-6%[8.59 µM]
SMILES,Marburg entry,Lassa entry
CCCCC[C@@H](O)C1C(=O)OC(C)[C@H](O)/C=C/C=C/C=C/C=C/C=C(\C)C(O)C(O)C(O)C[C@H](O)C[C@H](O)C[C@H](O)C[C@H](O)C[C@@H]1O (stereo not given in full),16µM*!,-5%
CN1C[C@H](C(=O)N[C@]2(C)O[C@@]3(O)[C@@H]4CCCN4C(=O)[C@H](Cc4ccccc4)N3C2=O)C=C2c3cccc4[nH]cc(c34)C[C@H]21,-11%,-24%
CCN(CC)CC1CCN(c2ncc3ncnc(Nc4ccc(F)c(Cl)c4)c3n2)CC1,3.5µM*,u
C=CCOc1ccccc1OCC(O)CNC(C)C (stereo not given),11%[17.8 µM],-2%[17.8 µM]
Cc1ccc(S(=O)(=O)N2CCC(=O)N([C@H](COCc3cccc(C(F)(F)F)c3)C(C)C)CC2)cc1,u,-3%
COC(=O)c1c(OCc2ccccn2)cc(=O)n2c1CCN(Cc1ccc3c(c1)CCCN3C)CC2,-12%,-10%
Fc1ccc(-c2ncn(C3CCNCC3)c2-c2ccnc(Oc3ccc4c(c3)OCO4)n2)cc1,6.3µM*,u
C=CC[C@@H]1C=C[C@@H](Oc2ccc(OC)cc2)[C@H](COC(=O)c2ccc(Br)cc2)O1,-4%[8.59 µM],-31%[8.59 µM]
CCC(=O)O[C@](Cc1ccccc1)(c1ccccc1)[C@H](C)CN(C)C,28µM*,-13%
COC(=O)[C@@H]1C[C@H](NC(=O)c2ccccn2)CN1Cc1cccc2ccccc12,1%,-2%
C[C@@H]1O[C@H](O[C@H]2C[C@@H](O)[C@@]3(CO)[C@H]4[C@@H](O)C[C@]5(C)[C@@H](C6=CC(=O)OC6)CC[C@]5(O)[C@H]4CC[C@]3(O)C2)[C@@H](O)[C@H](O)[C@@H]1O,u,3.2µM*
COC(=O)C1CCN(Cc2ccc3c(c2)CN(C(=O)C2Cc4ccccc4O2)CCO3)CC1 (stereo not given),u,3%
Cc1ncc2c(c1CNC(=O)c1ccc3c(c1)OCO3)CCN(C(=O)c1ccoc1)C2,u,-5%
CC(=O)OC[C@H]1O[C@H](CC=NOC[C@@H](O)[C@H]2O[C@@H]3OC(C)(C)O[C@H]3[C@@H]2O)C=C[C@H]1OC(C)=O,u,-5%[8.59 µM]
COC(=O)C[C@@](O)(CCC(C)(C)O)C(=O)O[C@@H]1C(OC)=C[C@]23CCCN2CCc2cc4c(cc2[C@@H]13)OCO4,0.1µM*,0.11µM*
COC(=O)C1=C(C(=O)OC)[C@@H]2N(C)c3ccccc3[C@@]23CCC(=O)N(Cc2ccco2)C3=N1,16%[8.59 µM],x
COc1ccccc1N1CCN(c2nc(CNC(=O)C3CC34CCCC4)nc3ccccc23)CC1 (stereo not given),u,32µM*
CCCCCCCc1cc2ccccc2c2c(C(=O)OC)c(-c3ccccc3)c(C(=O)OC)n12,u,-1%[8.59 µM]
COC(=O)C1=C(C(=O)OC)[C@@H]2N(Cc3ccccc3)c3ccccc3[C@@]23C[C@@H](CO)N=C3N1,-1%[8.59 µM],-10%[8.59 µM]
COc1ccc2c3c1O[C@H]1C(=O)CC[C@@]4(O)C(C2)N(CC2CC2)CCC314 (stereo not given in full),u,-7%
COC(=O)C1=C(C(=O)OC)[C@@H]2N(Cc3ccccc3)c3ccccc3[C@@]23CCC(=O)N(CC2CCCCC2)C3=N1,11%[8.59 µM],3%[8.59 µM]
COc1ccc(CC2NCCc3cc(OC)c(OC)cc32)cc1OC (stereo not given),-18%,2%
CC/C(=C(\c1ccccc1)c1ccc(OCCN(C)C)cc1)c1ccccc1,10µM*!,x
C=CCP1(=O)O[C@H](C=C)C[C@H](C=C)O1 (stereo not given in full),38%,4%
